Results: PubChem BioAssay (Tox21)
Several values for one entry are separate records, joined by “and”; a condition that tells them apart may be missing. Equal entries are not always repeated. Records with an inconclusive call do not appear. Some compounds were tested as several samples or in several runs, with calls that do not always agree. Activity calls are given as the source filed them. Unless noted, the call rests on the fitted dose curve; in most records, active means well fitted curve in the direction sought with a large enough effect in the repeat runs; inconclusive means weak or mixed curves; inactive means no such curve, though single readings can be large; an effect the other way counts as inactive or inconclusive.

What was measured:
[1] = qHTS assay to identify small molecule antagonists of the androgen receptor (AR) signaling pathway using the MDA cell line in the presence of 0.5 nM R1881 - cell viability counter screen (AID 1259242); further: nearly all actives have a fitted effect of over 45% in size
Method in brief: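 Live-cell protease fluorescence, CellTiter-Fluor, 30 min at 37C. Cells: MDA-kb2, 3,000/well, preincubated 5 hr. Compounds plus 0.5 nM R1881 final, 16 hr, 37C, 0% CO2.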

[2] = target: Estrogen receptor (Homo sapiens) (UniProt P03372); experiment: qHTS assay to identify small molecule antagonists of the estrogen receptor alpha (ER-alpha) signaling pathway using the BG1 cell line in the presence of 0.1 nM 17-beta-estradiol (AID 1259244); further: nearly all actives have a fitted effect of over 50% in size
Estrogen receptor (Homo sapiens), sequence (P03372 whole entry, looked up): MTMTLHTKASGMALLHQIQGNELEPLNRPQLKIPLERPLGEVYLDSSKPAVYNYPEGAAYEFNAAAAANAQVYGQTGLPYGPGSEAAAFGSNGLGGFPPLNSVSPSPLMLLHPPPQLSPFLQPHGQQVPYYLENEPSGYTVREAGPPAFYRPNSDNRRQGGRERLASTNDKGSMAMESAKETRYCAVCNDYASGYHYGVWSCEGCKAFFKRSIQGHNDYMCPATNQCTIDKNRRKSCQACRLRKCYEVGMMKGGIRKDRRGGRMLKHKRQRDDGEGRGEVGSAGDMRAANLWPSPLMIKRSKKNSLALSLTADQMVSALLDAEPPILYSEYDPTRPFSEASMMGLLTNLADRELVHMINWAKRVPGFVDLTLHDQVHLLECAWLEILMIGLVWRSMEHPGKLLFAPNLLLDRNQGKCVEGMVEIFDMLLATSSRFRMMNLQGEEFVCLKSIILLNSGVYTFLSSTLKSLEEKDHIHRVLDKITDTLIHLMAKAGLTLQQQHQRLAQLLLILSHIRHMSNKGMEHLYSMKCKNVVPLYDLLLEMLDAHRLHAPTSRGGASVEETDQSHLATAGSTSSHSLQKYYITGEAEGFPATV
Method in brief: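 Luminescence after ONE-Glo (30 min, room temperature) measured ERE-luciferase activity in VM7Luc4E2 cells treated 22 h with compound and 0.1 nM final 17beta-estradiol as stimulator.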

[3] = qHTS assay to identify small molecule HDAC inhibitors (AID 1259364);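 further: wild-type HCT-116 cells with endogenous class I/II HDAC activity; top concentration of the series differs between compounds; nearly all actives have a fitted effect of over 45% in size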
Method in brief: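 HCT-116 (wild type), 1,500 cells/well, overnight; compound 2 hr 37C 5% CO2; HDAC-Glo I/II reagent 30 min RT; luminescence readout.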

[4] = qHTS assay to identify small molecule agonists of the sonic hedgehog signaling (Shh) pathway - cell viability counter screen (AID 1259366); further: nearly all actives have a fitted effect of over 50% in size; further: potency means the concentration at half of the fitted maximal effect
Method in brief: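 Same-well cytotoxicity read. Gli1-Luc reporter 3T3 cells; compounds 24hr, 37C/5% CO2; CellTiter-Fluor fluorescence.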

[5] = qHTS assay to identify small molecule antagonists of the sonic hedgehog signaling (Shh) pathway - cell viability counter screen (AID 1259367); further: nearly all actives have a fitted effect of over 55% in size; further: potency means the concentration at half of the fitted maximal effect
Method in brief: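 CellTiter-Fluor signal in conditioned medium-stimulated 3T3 Gli1-Luc cells, 23 hr compound exposure, 37C.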

[6] = qHTS assay to identify small molecule agonists of the sonic hedgehog signaling (Shh) pathway (AID 1259368; calls by dose curve;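 further: NIH/3T3-derived 3T3Gli1-Luc cells carrying a stable Gli1-driven firefly luciferase reporter; series mostly up to about 92 µM; nearly all actives have a fitted effect of over 15% in size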)
Method in brief: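 Read-out: firefly luciferase luminescence from a Gli1 response element reporter stably integrated in NIH/3T3-derived 3T3Gli1-Luc cells, measured 30 min at room temperature after reagent addition. Compound exposure lasted 24 hr at 37 C, 5% CO2.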

[7] = qHTS assay to identify small molecule antagonists of the sonic hedgehog signaling (Shh) pathway (AID 1259369; calls by dose curve; further: nearly all actives have a fitted effect of over 45% in size; further: potency means the concentration at half of the fitted maximal effect)
Method in brief: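 Luminescence readout: firefly Luc under Gli1 response element in 3T3Gli1-Luc cells (NIH/3T3 clone). Antagonist mode, stimulation by conditioned medium; compound exposure 24hr at 37 C, 5% CO2.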

[8] = qHTS assay to identify small molecule agonists of the androgen receptor (AR) signaling pathway in the presence of an antagonist - cell viability counter screen (AID 1259379);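 further: MDA-kb2 human breast cancer cells carrying an MMTV luciferase reporter; series mostly up to about 92 µM; nearly all actives have a fitted effect of over 25% in size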
Method in brief: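 Viability counter screen: CellTiter-Fluor fluorescence, measured in the same wells as the luciferase read-out. MDA-kb2 cells, 3,000/well, with nilutamide at 3.0uM final and compounds at 15 concentrations, 16 hr at 37C, 0% CO2.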

[9] = qHTS assay to identify small molecule agonists of the estrogen receptor beta (ER-beta) signaling pathway - cell viability counter screen (AID 1259380); further: nearly all actives have a fitted effect of over 30% in size
Method in brief: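 Luminescence read-out (CellTiter-Glo, 30 min, room temp) taken in the same wells as the beta-lactamase reporter assay; ER-beta-UAS-bla HEK293T cells exposed to DMSO-dissolved compounds for 16 hr at 37C in 2% charcoal-stripped FBS medium.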

[10] = target: Androgen receptor (Homo sapiens) (UniProt P10275); experiment: qHTS assay to identify small molecule agonists of the androgen receptor (AR) signaling pathway in the presence of an antagonist (AID 1259381; calls by dose curve; further: nearly all actives have a fitted effect of over 15% in size; further: potency means the concentration at half of the fitted maximal effect)
Androgen receptor (Homo sapiens), sequence (P10275 whole entry, looked up): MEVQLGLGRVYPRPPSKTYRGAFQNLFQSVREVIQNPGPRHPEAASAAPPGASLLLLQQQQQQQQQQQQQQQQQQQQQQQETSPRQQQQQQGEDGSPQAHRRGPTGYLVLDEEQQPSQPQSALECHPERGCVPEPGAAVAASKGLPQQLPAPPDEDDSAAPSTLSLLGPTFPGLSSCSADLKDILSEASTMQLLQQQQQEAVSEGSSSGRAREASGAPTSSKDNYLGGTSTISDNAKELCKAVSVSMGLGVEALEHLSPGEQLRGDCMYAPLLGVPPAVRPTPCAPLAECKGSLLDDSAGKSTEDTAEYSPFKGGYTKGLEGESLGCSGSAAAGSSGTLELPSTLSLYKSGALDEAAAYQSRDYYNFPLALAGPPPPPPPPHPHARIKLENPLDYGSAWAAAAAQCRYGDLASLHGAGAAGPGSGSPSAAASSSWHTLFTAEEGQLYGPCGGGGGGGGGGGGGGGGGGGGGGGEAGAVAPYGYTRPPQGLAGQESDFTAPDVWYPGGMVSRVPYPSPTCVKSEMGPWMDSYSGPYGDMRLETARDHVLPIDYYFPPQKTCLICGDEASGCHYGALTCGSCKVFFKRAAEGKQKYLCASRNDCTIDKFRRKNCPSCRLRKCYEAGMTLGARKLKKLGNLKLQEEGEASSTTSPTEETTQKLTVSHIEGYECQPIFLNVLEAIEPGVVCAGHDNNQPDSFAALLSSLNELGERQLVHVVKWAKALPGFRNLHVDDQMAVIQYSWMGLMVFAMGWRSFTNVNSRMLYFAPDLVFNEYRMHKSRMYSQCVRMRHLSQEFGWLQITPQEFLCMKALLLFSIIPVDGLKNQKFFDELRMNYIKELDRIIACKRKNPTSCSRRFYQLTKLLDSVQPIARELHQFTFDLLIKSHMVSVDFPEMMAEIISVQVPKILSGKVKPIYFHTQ
Method in brief: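 Luciferase read-out (ONE-Glo, 30min room temperature) in MDA-kb2 MMTV-reporter cells; agonist mode run in presence of AR antagonist nilutamide, 3.0uM final. Compounds tested as 15-point series, 16hr exposure at 37C, 0% CO2.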

[11] = target: Estrogen receptor (Homo sapiens) (UniProt P03372); experiment: qHTS assay to identify small molecule agonists of the estrogen receptor alpha (ER-alpha) signaling pathway in the presence of an antagonist (AID 1259383; calls by dose curve; further: top concentration of the series differs between compounds; nearly all actives have a fitted effect of over 15% in size)
Method in brief: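 Luciferase luminescence (ONE-Glo, 30min at room temperature) measured in VM7Luc4E2 cells after 22hr compound exposure at 15 concentrations, with 10.0nM ICI-182,780 final present; cells express endogenous ER-alpha and carry four EREs upstream of luciferase.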

[12] = qHTS assay to identify small molecule agonists or antagonists of the thyroid stimulating hormone receptor (TSHR) signaling pathway - wild type cell line counter screen (AID 1259384; calls by dose curve)
Method in brief: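 Counter screen in untransfected Hek293: compounds (15-point titration, triplicate) plus phosphodiesterase inhibitor Ro20-1724 added after 18 h plating; 30 min RT. Intracellular cAMP via competitive d2/cryptate immunoassay, 1 h incubation.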

[13] = target: Thyrotropin receptor (Homo sapiens) (UniProt P16473); experiment: qHTS assay to identify small molecule antagonists of the thyroid stimulating hormone receptor (TSHR) signaling pathway (AID 1259385; calls by dose curve; further: nearly all actives have a fitted effect of over 20% in size)
Thyrotropin receptor (Homo sapiens), sequence (P16473 whole entry, looked up): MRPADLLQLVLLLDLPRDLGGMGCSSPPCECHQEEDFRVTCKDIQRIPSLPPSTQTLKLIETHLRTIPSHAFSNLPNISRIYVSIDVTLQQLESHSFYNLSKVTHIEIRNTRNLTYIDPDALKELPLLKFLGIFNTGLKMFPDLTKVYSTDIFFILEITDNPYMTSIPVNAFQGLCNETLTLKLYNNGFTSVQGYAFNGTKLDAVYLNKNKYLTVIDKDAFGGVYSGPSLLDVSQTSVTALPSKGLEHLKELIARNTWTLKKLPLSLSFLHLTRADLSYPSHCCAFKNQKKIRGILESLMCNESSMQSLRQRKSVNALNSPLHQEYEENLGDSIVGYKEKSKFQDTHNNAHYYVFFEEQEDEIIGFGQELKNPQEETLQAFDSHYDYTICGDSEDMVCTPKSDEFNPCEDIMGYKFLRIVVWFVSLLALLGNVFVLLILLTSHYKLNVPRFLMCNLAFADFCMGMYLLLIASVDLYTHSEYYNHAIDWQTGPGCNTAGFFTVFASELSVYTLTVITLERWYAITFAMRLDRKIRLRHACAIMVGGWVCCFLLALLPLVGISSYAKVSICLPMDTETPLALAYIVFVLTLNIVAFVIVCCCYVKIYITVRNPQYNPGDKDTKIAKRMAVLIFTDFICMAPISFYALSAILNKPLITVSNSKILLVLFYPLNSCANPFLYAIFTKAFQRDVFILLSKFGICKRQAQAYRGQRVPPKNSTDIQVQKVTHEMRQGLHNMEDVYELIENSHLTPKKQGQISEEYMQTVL
Method in brief: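 Antagonist mode: compound-treated TSHR-expressing HEK293 cells were stimulated with 1.5 ng/mL TSH (final) in presence of Ro20-1724 for 30 min at RT. HTRF cAMP detection after 1 h; each compound tested at 15 concentrations, triplicate.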

[14] = qHTS assay to identify small molecule agonists of the estrogen receptor alpha (ER-alpha) signaling pathway in the presence of an antagonist - cell viability counter screen (AID 1259386);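 further: series mostly up to about 92 µM; cells exposed to compounds for 22 h at 37 °C before the viability read; nearly all actives have a fitted effect of over 30% in size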
Method in brief: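 Read-out: CellTiter-Fluor fluorescence after 1hr reagent incubation, measured in the same wells as the luciferase readout. VM7Luc4E2 cells were exposed to 15 compound concentrations with 10.0nM ICI-182,780 for 22hr at 37C.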

[15] = target: Progesterone receptor (Homo sapiens) (UniProt P06401); experiment: qHTS assay to identify small molecule agonists of the progesterone receptor (PR) signaling pathway (AID 1346784; calls by dose curve; further: nearly all actives have a fitted effect of over 30% in size)
Progesterone receptor (Homo sapiens), sequence (P06401 whole entry, looked up): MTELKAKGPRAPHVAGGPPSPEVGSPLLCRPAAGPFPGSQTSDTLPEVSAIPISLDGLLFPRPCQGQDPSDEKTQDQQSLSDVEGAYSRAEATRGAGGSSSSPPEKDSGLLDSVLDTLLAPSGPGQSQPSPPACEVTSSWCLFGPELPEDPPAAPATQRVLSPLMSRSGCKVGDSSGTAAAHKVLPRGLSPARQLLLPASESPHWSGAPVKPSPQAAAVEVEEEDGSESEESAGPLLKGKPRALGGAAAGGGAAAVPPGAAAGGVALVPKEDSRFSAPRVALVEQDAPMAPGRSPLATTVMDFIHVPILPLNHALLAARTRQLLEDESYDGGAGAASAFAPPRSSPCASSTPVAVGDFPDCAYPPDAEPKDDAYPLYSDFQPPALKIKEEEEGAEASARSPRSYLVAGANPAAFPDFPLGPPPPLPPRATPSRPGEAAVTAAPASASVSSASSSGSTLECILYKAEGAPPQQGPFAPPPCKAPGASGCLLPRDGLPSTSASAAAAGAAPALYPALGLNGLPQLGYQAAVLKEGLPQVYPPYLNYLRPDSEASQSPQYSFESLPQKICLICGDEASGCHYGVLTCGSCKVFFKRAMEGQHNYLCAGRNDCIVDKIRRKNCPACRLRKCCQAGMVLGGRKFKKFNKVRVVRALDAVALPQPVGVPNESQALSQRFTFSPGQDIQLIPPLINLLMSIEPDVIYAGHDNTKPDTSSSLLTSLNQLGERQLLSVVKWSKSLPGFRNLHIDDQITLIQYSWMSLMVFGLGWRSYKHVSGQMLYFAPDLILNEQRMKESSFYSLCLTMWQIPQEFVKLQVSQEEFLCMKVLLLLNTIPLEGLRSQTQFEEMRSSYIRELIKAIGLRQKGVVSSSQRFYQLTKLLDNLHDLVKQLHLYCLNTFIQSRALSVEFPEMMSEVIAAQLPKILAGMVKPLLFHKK
Method in brief: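 Compounds were tested for PR agonism in HEK 293T cells bearing a beta-lactamase gene under UAS control. Treatment lasted 16 hr at 37C; signal came from fluorescence of a FRET substrate.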

[16] = qHTS assay to identify small molecule phospholipidosis (PLD) inducers (AID 1259344; active means well fitted curve in the direction sought with a large enough effect; an effect the other way counts as inactive or inconclusive)
Method in brief: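 Accumulated phospholipid, stained red by LipidTOX during 24 h compound treatment of HepG2 cells at 37 C, is quantified from images as pit number and intensity, normalised per cell using Hoechst-stained nuclei.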

[17] = qHTS assay to identify small molecule HDAC inhibitors - cell viability counter screen (AID 1259365); further: series mostly up to about 92 µM; nearly all actives have a fitted effect of over 50% in size
Method in brief: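 After overnight seeding at 1,500 cells per well, wild-type HCT-116 cultures took up compounds in DMSO for 2hr at 37 C. Viable cell content came from luminescence with CellTiter-Glo.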

[18] = target: Estrogen receptor beta (Homo sapiens) (UniProt Q92731); experiment: qHTS assay to identify small molecule agonists of the estrogen receptor beta (ER-beta) signaling pathway (AID 1259377; active means well fitted activation curve with a large enough effect in the signal ratio in the repeat runs, not every such curve was filed as active; the % refers to the signal ratio)
Estrogen receptor beta (Homo sapiens), sequence (Q92731 whole entry, looked up): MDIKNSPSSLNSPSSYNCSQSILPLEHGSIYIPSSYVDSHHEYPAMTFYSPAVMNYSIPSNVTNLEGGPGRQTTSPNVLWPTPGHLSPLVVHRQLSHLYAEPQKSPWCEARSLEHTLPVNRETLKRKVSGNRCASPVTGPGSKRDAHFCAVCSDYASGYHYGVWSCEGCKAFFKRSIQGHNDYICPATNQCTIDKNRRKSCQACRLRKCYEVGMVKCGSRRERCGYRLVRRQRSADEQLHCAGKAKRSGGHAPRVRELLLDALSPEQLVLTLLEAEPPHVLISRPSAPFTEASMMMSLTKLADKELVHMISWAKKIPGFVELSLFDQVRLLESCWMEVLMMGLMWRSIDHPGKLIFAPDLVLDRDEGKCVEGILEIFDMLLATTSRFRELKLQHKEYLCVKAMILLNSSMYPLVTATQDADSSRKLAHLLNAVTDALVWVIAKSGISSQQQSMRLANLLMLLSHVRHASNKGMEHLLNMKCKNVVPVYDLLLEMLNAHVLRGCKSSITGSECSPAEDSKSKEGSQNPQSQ
Method in brief: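 Read-out: beta-lactamase FRET fluorescence. Cell line: ER-beta-UAS-bla HEK293T in 2% charcoal-stripped FBS. Exposure: 16 hr at 37C. Substrate step: 2 h at room temperature.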

[19] = qHTS assay to identify small molecule antagonists of the estrogen receptor beta (ER-beta) signaling pathway - cell viability counter screen (AID 1259382);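 further: HEK293T cells carrying ER-beta-UAS-bla reporter stimulated with estradiol; series mostly up to about 92 µM; nearly all actives have a fitted effect of over 55% in size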
Method in brief: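 Luminescent ATP read-out (CellTiter-Glo, 30 min, RT) taken in the same wells as the bla reporter assay. HEK293T ER-beta-UAS-bla cells in 2% charcoal-stripped FBS were exposed to compounds with 1nM E2 for 16 hr at 37C.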

[20] = target: Estrogen receptor beta (Homo sapiens) (UniProt Q92731); experiment: qHTS assay to identify small molecule antagonists of the estrogen receptor beta (ER-beta) signaling pathway (AID 1259378; active means well fitted inhibition curve with a large enough effect in the signal ratio in the repeat runs, not every such curve was filed as active; the % refers to the signal ratio)
Method in brief: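 Antagonist mode: compounds added to beta-lactamase reporter HEK293T ER-beta-UAS cells stimulated with E2 (1nM final), 16 hr at 37C. LiveBLAzer B/G FRET substrate, 2 hours room temperature, fluorescence read-out.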
On the % scale 0 is the no-effect control and ±100 the full control effect.

CCOP(=S)(S)OCC
inactive: Potency [1] | Potency [2] | Potency [3] | Potency [4] | Potency [5] | Potency [6] | Potency [7] | Potency [8] | Potency [9] | Potency [10] | Potency [11] | outcome [12] | Potency [13] | Potency [14] | Potency [15]

C[C@@H]1C[C@@H]([C@H](O)CC2CC(=O)NC(=O)C2)C(=O)[C@@H](C)C1
active: Potency [4] 2.16 µM | Potency [5] 136 nM and 969 nM | Potency [7] 12.1 nM and 48.6 nM and 150 nM
inactive: Potency [1] | PLD induction [16] 2.68% [at 7.66 µM] | Potency [3] | Potency [17] | Potency [6] | Potency [18] | Potency [8] | Potency [19] | outcome [12] | Potency [13] | Potency [14] | Potency [15]

CCCCCCCCCCCCN(C)C
inactive: Potency [1] | Potency [2] | Potency [3] | Potency [17] | Potency [5] | Potency [6] | Potency [7] | Potency [18] | Potency [20] | Potency [8] | Potency [9] | Potency [19] | Potency [11] | outcome [12] | Potency [13] | Potency [14] | Potency [15]

CN(C)N
inactive: Potency [1] | Potency [3] | Potency [17] | Potency [4] | Potency [5] | Potency [6] | Potency [7] | Potency [18] | Potency [20] | Potency [8] | Potency [9] | Potency [10] | Potency [19] | outcome [12] | Potency [13] | Potency [14]

COc1ccc(C(=O)c2c(C)n(CCN3CCOCC3)c3ccccc23)cc1
inactive: Potency [1] | outcome [16] | Potency [3] | Potency [6] | Potency [7] | Potency [18] | Potency [20] | Potency [8] | Potency [9] | Potency [19] | Potency [14] | Potency [15]

O=C(O)CCCOc1ccc(Cl)cc1Cl
inactive: Potency [1] | outcome [16] | Potency [3] | Potency [17] | Potency [4] | Potency [5] | Potency [6] | Potency [20] | Potency [8] | Potency [9] | Potency [19] | outcome [12] | Potency [14]
inactive and 55.4 µM (active): Potency [10]
inactive and 44 µM (active): Potency [7]

COc1ccc2c(c1OC)C(=O)O[C@H]2[C@@H]1c2cc3c(cc2CCN1C)OCO3
inactive: Potency [1] | outcome [16] | Potency [3] | Potency [17] | Potency [6] | Potency [7] | Potency [18] | Potency [20] | Potency [8] | Potency [9] | Potency [10] | Potency [19] | outcome [12] | Potency [13] | Potency [15]
active: Potency [4] 5.96 µM | Potency [5] 5.96 µM

Nc1c(Br)cc(Br)c2c1C(=O)c1ccccc1C2=O
inactive: viability change, negative = cytotoxic [1] 2.34% [at 19 µM] | activity change, negative = inhibition [2] 16.5% [at 19 µM] | activity change, negative = inhibition [3] -14.9% [at 19 µM] | activity change, negative = cytotoxicity [17] -8.35% [at 19 µM] | activity change [6] 9.18% [at 18.9 µM, stronger effect = higher value] | activity change, negative = inhibition [7] -1.9% [at 19 µM] | activity change, negative = cytotoxicity [8] -5.97% [at 19 µM] | activity change, negative = cytotoxicity [9] -3.72% [at 19 µM] | activation [10] 0.208% [at 19 µM] | activity change, negative = cytotoxicity [19] 0.853% [at 19 µM] | activation [11] 1.8% [at 19 µM] | cAMP activity change [12] 2.44% [at 18.9 µM] | activity change, negative = inhibition [13] -1.61% [at 19 µM] | activity change, negative = cytotoxicity [14] -8.67% [at 19 µM] | activation [15] 0.744% [at 19 µM]
